The sample as a whole holds a higher share of hits than the screen did.
aSyn yeast rescue – rescues yeast growth from alpha-synuclein toxicity; Potency, µM (highest dose often 46.1 µM), actives largely listed as activators; 94,000 tested, 0.02% active; S. cerevisiae alpha-synuclein toxicity rescue, BacTiter-Glo growth, 24 h; active means well fitted activation curve with a large enough effect; further: 0% is about no effect
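Growth restoration measured by BacTiter-Glo luminescence after 24 hr at 30 deg C; alpha-synuclein yeast, raffinose-pregrown to mid-log, were added at OD600=0.02 in galactose medium onto pinned compounds.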
* = called active by the depositor; i = inactive. Potency means the concentration at half of the fitted maximal effect.

SMILES	aSyn yeast rescue
Cc1ccc(OCC(=O)N(Cc2ccco2)C2CCS(=O)(=O)C2)cc1 (configuration not stated)	i
COc1cc(C(=O)N/N=C/c2sc(N3CCOCC3)nc2-c2ccccc2)cc(OC)c1OC	i
Cc1cccc(C(=O)NNC(=O)c2ccc(S(=O)(=O)N3CCOCC3)cc2)c1	i
CCOC(=O)c1c(NC(=O)C(C)Sc2nnc(C)c(=O)[nH]2)sc2c1CCCC2 (configuration not stated)	i
O=C(COC(=O)Cc1n[nH]c(=O)c2ccccc12)Nc1ccc(Cl)cc1F	i
CN(Cc1ccc(Cl)cc1Cl)C(=O)Cc1ccc(S(=O)(=O)N2CCOCC2)s1	i
CCc1cc(C(=O)Nc2cnn(Cc3ccc(F)cc3)c2)no1	i
N#CCOC(=O)C1c2ccccc2Oc2ccccc21	i
Cc1ccc(Cn2c(SCc3ccc(C(=O)NC4CCCCC4)cc3)nc3ccncc32)cc1	i
CSc1ccc(C2c3[nH]c4ccccc4c3CCN2C(=O)CCc2ccccc2)cc1 (configuration not stated)	i
C[C@@H]1CN([C@@H](C)CO)C(=O)CCCn2nncc2CO[C@H]1CN(C)Cc1cccc2c1OCCCO2	i
CCOC(=O)c1scc(-c2ccccc2)c1S(=O)(=O)Nc1ccccc1OC	i
COc1ccc(NC(=O)c2[nH]c(C)c(C(C)=O)c2C)cc1S(=O)(=O)Nc1ccc(Br)cc1	i
Cc1ccsc1/C=N/NC(=O)Cc1ccc([N+](=O)[O-])cc1	i
CCOc1ccc(-c2nnc(SCC(=O)Nc3cccc(OC)c3)nc2-c2ccc(OCC)cc2)cc1	i
Cc1ccnc(N2CCC(C(=O)NCc3ccccc3F)CC2)n1	i
Cc1ccc(-n2c(=O)cc(N3CCCCCC3)[nH]c2=O)cc1	i
O=C(O)c1cccnc1Sc1ccc(Cl)cc1	i
CCc1ccc(NS(=O)(=O)c2c(-c3ccccc3)csc2C(=O)OC)cc1	25µM*
COc1ccc(NC(=O)CC2C(=O)N(c3ccc(OC)cc3)C(=S)N2NC(=O)c2cccc(F)c2)cc1 (configuration not stated)	i
Cc1ccc(NC(=O)c2cc(S(=O)(=O)N3CCCCCC3)ccc2F)cc1F	i
CCCCc1ccc(NC(=O)c2ccc(=O)n(Cc3cccc(C)c3)c2)cc1	i
CC(=O)N1CC2(c3ccccc3)CN(C(C)=O)CC(c3ccccc3)(C1)C2=O	i
O=C(CCC1CCCC1)N1CCc2c([nH]c3ccccc23)C1c1ccc(F)cc1 (configuration not stated)	i
Cc1ccc(CCNC(=O)CS(=O)Cc2nc(-c3cccs3)oc2C)cc1 (configuration not stated)	i
SMILES	aSyn yeast rescue
COc1ccc(-c2nc3ccc(NS(=O)(=O)c4ccccc4)cc3o2)cc1	i
COc1cc(NC(=O)c2ccc(Cl)cc2)c(OC)cc1NC(=O)CN1CCCCC1	i
Cc1oc(-c2ccc(Cl)cc2)nc1CSCC(=O)NCc1ccccc1Cl	i
Cc1ccc(S(=O)(=O)Cc2nc(-c3ccc(C(=O)NCCCOC(C)C)cc3)oc2C)cc1	i
Cc1nn(C)c(C)c1S(=O)(=O)N(CC(=O)NCCc1ccc(Cl)cc1)c1ccc(C(C)C)cc1	i
COc1ccc(NC(=S)N2CCC(NC(=O)C3CCCCC3)CC2)cc1	i
O=C(CC12CC3CC(CC(C3)C1)C2)Nc1ccc(C(=O)O)cc1	i
O=[N+]([O-])c1cc([N+](=O)[O-])c2n[nH]c(-c3ccccc3)c2c1	i
O=C(C1COc2ccccc2O1)N(Cc1cccnc1)c1nc2c(Cl)cccc2s1 (configuration not stated)	i
CCC(C)N(C(=O)CSc1nnc(NC(C)C)s1)C1CCS(=O)(=O)C1 (configuration not stated)	i
CCOc1ccc(CCNC(=O)COC(=O)c2cccnc2Cl)cc1OCC	i
CC(=O)N1N=C(N)SC1c1ccc(Cl)c(Cl)c1 (configuration not stated)	i
Cc1ccc(CCNC(=O)CS(=O)Cc2nc(-c3ccccc3C)oc2C)cc1 (configuration not stated)	i
COC(=O)c1scc(-c2ccccc2)c1S(=O)(=O)Nc1cccc(C)c1C	i
CCC1CCc2nc3sc(C(=O)Nc4ccc(C)cc4)c(N)c3cc2C1 (configuration not stated)	i
CC(C)c1ccc(Nc2c(-c3ccccc3O)nc3cnccn23)cc1	22µM*
CCc1ccc(-c2nc(CS(=O)CC(=O)NCCc3ccc(C)cc3)c(C)o2)cc1 (configuration not stated)	20µM*
CCc1ccc(NC(=O)c2cc(S(=O)(=O)NC3CCCC3)ccc2F)cc1	i
CC1CCN(C(=O)Cn2cc(SCC(=O)NCc3ccc(F)cc3)c3ccccc32)CC1	i
CC(C)c1ccc(N2C(=O)N(Cc3ccccc3Cl)c3ccccc3S2(=O)=O)cc1	i
Cc1ccc(S(=O)(=O)C(CNC(=O)C(=O)NCCc2ccccc2)c2ccco2)cc1 (configuration not stated)	i
COC(=O)/C=C(\C)N=Nc1c(O)[nH]c2ccccc12	i

Assay outcomes from PubChem BioAssay.
